Most compounds without a hit are left out; they make up all but 21% or so of the library.
DT40 TDP1 no CPT = qHTS for Inhibitors of human tyrosyl-DNA phosphodiesterase 1 (TDP1): qHTS in cells in absence of CPT | DT40 Tdp1-/- hTDP1 cells, no CPT, ATP luminescence, 48 h | AID 686978, 2013 | Potency, µM (titrated, usually from 46.2 µM), for the others: at the highest dose activity change, negative = growth inhibition, usual class: inhibitors | hit rate 15% among 420,000; note: potency is the fitted concentration of half-maximal effect; nearly all actives have a fitted effect of over 55% in size
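Stably hTDP1-transfected Tdp1-null chicken DT40 cells were treated with library compounds minus camptothecin and grown for at least 48 hr at 37 °C, after which cellular ATP was quantified by luminescence.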
RORg inh = qHTS for inhibitors of ROR gamma transcriptional activity | Nuclear receptor ROR-gamma (Mus musculus), P51450 | Drosophila S2 Gal4-RORgamma UAS-luciferase reporter, 20 h | Potency, µM (doses to about 53.6 µM), for inactives: at the top dose activity change, negative = inhibition, actives largely listed as inhibitors | hit rate 5.4% among 310,000 | AID 2551, 2010; note: potency is the fitted concentration of half-maximal effect; nearly all actives have a fitted effect of over 60% in size
Target sequence (P51450 whole entry, looked up, the tested form may be a part): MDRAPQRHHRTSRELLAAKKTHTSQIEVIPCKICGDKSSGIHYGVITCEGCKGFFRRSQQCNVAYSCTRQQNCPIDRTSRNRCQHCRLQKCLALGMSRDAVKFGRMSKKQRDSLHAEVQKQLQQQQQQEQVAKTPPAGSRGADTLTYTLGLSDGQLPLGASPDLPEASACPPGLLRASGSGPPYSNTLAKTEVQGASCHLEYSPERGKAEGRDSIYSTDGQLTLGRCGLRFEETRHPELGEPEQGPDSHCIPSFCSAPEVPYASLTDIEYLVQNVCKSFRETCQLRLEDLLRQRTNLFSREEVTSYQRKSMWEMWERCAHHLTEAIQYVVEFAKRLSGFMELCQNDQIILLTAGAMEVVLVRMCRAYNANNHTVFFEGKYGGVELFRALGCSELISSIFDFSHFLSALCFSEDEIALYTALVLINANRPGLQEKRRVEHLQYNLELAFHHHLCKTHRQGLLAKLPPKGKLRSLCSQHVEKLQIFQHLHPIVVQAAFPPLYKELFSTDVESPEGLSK
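Stable Schneider cell line, Gal4 DNA-binding domain fused to ROR gamma, UAS-luciferase. Cmpd 1 hr RT → CuSO4 700 uM final → 20 hr RT → luciferase reagent 10 min → luminescence.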
Gal4-VP16 FLuc = VP16 counterscreen qHTS for inhibitors of ROR gamma transcriptional activity | Drosophila S2 Gal4-VP16 UAS-luciferase, luminescence, 20 h | hit rate 3.5% among 310,000 | Potency, µM (doses to about 53.6 µM), for the others: top-dose activity, negative = inhibition, most hits filed as inhibitors;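 note: Gal4-VP16 expression switched on by copper sulfate through the metallothionein promoter; potency is the fitted concentration of half-maximal effect; nearly all actives have a fitted effect of over 50% in size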
DT40 TDP1 CPT = qHTS for Inhibitors of human tyrosyl-DNA phosphodiesterase 1 (TDP1): qHTS in cells in presence of CPT; Potency, µM (highest dose often 46.2 µM), for inactives: top-dose activity change, negative = growth inhibition, most hits filed as inhibitors; hit rate 12% among 420,000; chicken DT40 Tdp1-/-;hTDP1 cells + 20 nM CPT, ATP luminescence, 48 h; note: potency is the fitted concentration of half-maximal effect; nearly all actives have a fitted effect of over 55% in size
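Cell growth measured by CellTiter-Glo luminescence after a minimum 48 h, 37 C compound exposure with 20 nM CPT in Tdp1-knockout DT40 cells stably expressing hTDP1, seeded 400/well; qHTS titration format.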
ELG1 DNA repair = qHTS screen for small molecules that inhibit ELG1-dependent DNA repair in human embryonic kidney (HEK293T) cells expressing luciferase-tagged ELG1; HEK293T ELG1-luciferase reporter, luminescence, 16 h; DNA damage induced by 5-fluorouridine; Potency, µM (series often up to 46.1 µM), inactives show top-dose activity change, negative = inhibition, actives largely listed as inhibitors; hit rate 2.3% among 330,000; note: potency is the fitted concentration of half-maximal effect; nearly all actives have a fitted effect of over 55% in size
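HEK293T cells expressing luciferase-tagged ELG1 (2,000/well) received 5-Fluorouridine plus compound or DMSO for 16 hr at 37 °C. Luciferase was read by ONE-Glo luminescence after 30 min at room temperature.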
IL1B secr inh = qHTS for Inhibitors of Inflammasome Signaling: IL-1-beta AlphaLISA Primary Screen; THP-1 LPS/ATP IL-1B secretion, AlphaLISA, 16 h; active compounds read low; activity change, % at 57.5 µM; hit rate 4.7% among 360,000; in the data active = activity change below about -50%; inconclusive = mostly about -30% to -49%
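THP-1 cells pretreated 1 hr with compounds (up to 57.5 uM final), then stimulated with LPS (250 ng/mL final) plus ATP (1.25 mM final); secreted IL-1B measured by AlphaLISA after 16 hr, decreased signal indicating inhibition.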
Numbers without * were called inactive; ? = inconclusive; . = not tested or not shown; [ ] = remark or other dose. Unless noted, calls come from the whole dose curve; as a rule, active = well fitted curve in the direction sought with a large enough effect; inconclusive = small, poorly fitted or top-dose-only effect, or another doubt; inactive = no such curve, though single readings can be large; an effect the other way counts as inactive or inconclusive. % is set by controls: 0 for no effect and ±100 for the full control effect.

SMILES | DT40 TDP1 no CPT | RORg inh | Gal4-VP16 FLuc | DT40 TDP1 CPT | ELG1 DNA repair | IL1B secr inh
COc1ccc(/C=C2/SC(=S)N(NS(=O)(=O)c3ccc(C)cc3)C2=O)cc1 | -14% | -13% | 5% | -19% | 8% | -56*
Cc1ccccc1NC(=O)c1nc(S(=O)(=O)Cc2ccccc2F)ncc1Cl | 5µM* | . | . | 1.3µM* | . | .
CCOc1ccc2c(S(=O)(=O)O)cccc2c1[N+](=O)[O-] | -17% | . | . | 6% | . | 5
Nc1ccc(C(=O)N/N=C/c2cn(Cc3ccc(F)cc3)c3ccccc23)cc1 | -10% | -142% | ? | -26% | -7% | ?
COc1ccccc1C(=O)NCCC(=O)Nc1nc2ccccc2[nH]1 | ? | . | . | 3% | ? | ?
CCn1nccc1C(=O)Nc1nc2ccccc2n1CCN1CCCCC1 | ? | 16µM* | ? | 35µM* | -20% | ?
CC(=O)C1=C(c2ccc(Br)cc2)N(C(C)=O)n2c(nnc2C2CCCCC2)S1 | ? | . | . | 5% | . | .
CCN(CC)c1ccc(N=Cc2ccc([N+](=O)[O-])o2)cc1 | 10µM* | ? | 22µM* | 5.8µM* | 6% | -67*
O=Nc1c2ccc[nH]c-2c2ccc([N+](=O)[O-])cc12 | ? | -6% | -10% | -10% | -3% | ?
O=C(Nc1cccc(S(=O)(=O)NC2=NCCC2)c1)c1cc(=O)[nH]c2ccccc12 | 14% | . | . | -6% | -16% | 3
Cc1ccc(C(=O)c2cn(Cc3ccccc3F)c3cc4c(cc3c2=O)OCO4)cc1 | 21µM* | . | . | ? | . | .
CC[C@H](C)[C@H](NC(=O)[C@H](CC(=O)O)NC(=O)[C@H](CC(C)C)NC(=O)[C@H](NC(C)=O)C(c1ccccc1)c1ccccc1)C(=O)N[C@H](C(=O)N[C@@H](Cc1c[nH]c2ccccc12)C(=O)O)[C@@H](C)CC | . | 19% | 8% | . | . | .
CC(C)=CCC/C(C)=C/CC/C(C)=C/CC/C(C)=C/C(=O)O | . | 7% | -2% | . | . | .
COc1ccc(N2CCN(CCCn3c(=S)[nH]c4ccccc4c3=O)CC2)cc1 | ? | 6.3µM* | ? | ? | 21% | 21
Cc1ccc(NC2CCCN(C(=O)CCN3CCCCO3)C2)cc1C (stereo not given) | -17% | 1% | 0% | 21% | 2% | 0
S=C1NC[C@H](Cc2ccccc2)N1CCc1cccc2ccccc12 | ? | 1µM* | 5.6µM* | -12% | ? | -6
c1ccc2c(c1)Sc1ccccc1N2CCN1CCCC1 | ? | 21% | -1% | ? | . | .
CC1CC1C(=O)Nc1ccc(S(=O)(=O)N2CCCCC2)cc1 (stereo not given) | 21µM* | . | . | 23µM* | -19% | 14
COCCNC(=S)Nc1ccc(N2CCOCC2)c(S(=O)(=O)Nc2ccc(Cl)cc2)c1 | 10µM* | . | . | ? | . | -3
CN1CC=C2C(C#N)=C(N)C(C#N)(C#N)[C@H](c3ccoc3)[C@H]2C1 | 21µM* | -4% | -5% | ? | 0% | 21
CCOc1ccc2cc(S(=O)(=O)N3CCN(C)CC3)ccc2c1 | 23µM* | 11% | -7% | ? | -5% | -4
COc1ccc(CCNc2oc(COc3ccc(Cl)cc3)nc2C#N)cc1OC | 12µM* | . | . | 13µM* | . | .
CSc1ccc(CCNC(=O)c2cc(-c3ccccc3)c(N3CCOCC3)s2)cc1 | 16µM* | -11% | 13% | ? | -18% | -12
CCOc1cc(CNC(=O)C(NS(=O)(=O)c2cccs2)C(C)C)cc(OCC)c1OCC (stereo not given) | -4% | . | . | 0% | . | .
CNC(=O)C1Cc2c(-c3ccc(Cl)cc3)ccnc2O1 (stereo not given) | ? | . | . | -28% | . | 4
SMILES | DT40 TDP1 no CPT | RORg inh | Gal4-VP16 FLuc | DT40 TDP1 CPT | ELG1 DNA repair | IL1B secr inh
Cc1nc(S(=O)(=O)N2CCN(c3ccc(Cl)cc3)CC2)cn1C | -12% | . | . | -23% | . | .
COC(=O)c1c(NC(=O)C2CCCCC2)sc2c1CCN(C(C)C)C2 | ? | -16% | 2% | ? | -4% | -30
CC1(C(=O)N2CCC(CC3CC(c4ccc(Cl)cc4)=NO3)(C(=O)NCC3CCCCC3)CC2)CC1 (stereo not given) | ? | 36% | 6% | ? | ? | ?
O=c1ccc2ccccc2[nH]1 | . | 6.3µM* | 13µM* | . | . | .
CCCCn1nnnc1C(CCc1ccccc1)N1CCN(C/C=C/c2ccccc2)CC1 (stereo not given) | 23µM* | . | . | ? | . | ?
O=C(O)C1OC(O)C(O)C(O)C1O (stereo not given) | . | -3% | -6% | . | . | .
C#Cc1ccc([C@@H]2C=C(C(=O)N3CCN(Cc4ccccc4)CC3)O[C@H](OCCCCO)C2)cc1 | . | ? | 2% | . | ? | .
COC(=O)NC(CC(C)=O)c1cccc(F)c1 (stereo not given) | . | 26%[10 µM] | -4%[10 µM] | . | . | .
Cc1ccc(/C=C2\SC(=S)N(NS(=O)(=O)c3ccc(C)cc3)C2=O)cc1 | 2% | 6% | -3% | -2% | 17% | 3
COc1cccc(/C=C/C(=O)OCC(=O)N2c3ccccc3CC2C)c1OC (stereo not given) | 4% | . | . | 3% | -2% | 10
CCOc1cc(/C=C2/SC(=S)NC2=O)ccc1OC(=O)c1ccco1 | 12µM* | ? | 9% | 23µM* | ? | -51*
COCCCn1c(SCCc2ccccc2)nc2cc(OC)c(OC)cc2c1=N | 13µM* | 4% | 9% | 16µM* | ? | -17
NC(=O)C(c1ccc(Cl)cc1)c1ccc(Sc2ccc(Cl)cc2)nn1 (stereo not given) | 16µM* | ? | 14µM* | ? | ? | ?
O=C1/C(=C/c2ccccc2)SC(=S)N1CC(=O)N1CCCCC1c1cccnc1 (stereo not given) | 16µM* | 14% | 24% | 15µM* | ? | -24

Compound activity as filed in PubChem BioAssay.
